Columns and labels:
Format in all cases: functional
[1] = biological target: Solute carrier family 2, facilitated glucose transporter member 1 (Homo sapiens) (UniProt P11166); assay: ST_JUDE_LEISH: Cytotoxicity at 2uM final concentration against transgenic Leishmania Mexicana promastigotes LmGLUT1 that are glucose transport deficient and complemented with the human glucose transporter GLUT1. Activity is measured by DNA content using SYBR green in vitro
[2] = biological target: Hexose transporter 1 (Plasmodium falciparum) (UniProt O97467); assay: ST_JUDE_LEISH: Cytotoxicity at 2uM final concentration against transgenic Leishmania Mexicana promastigotes LmPfHT that are glucose transport deficient and complemented with the Plasmodium falciparum hexose transporter. Activity is measured by DNA content using SYBR green in vitro
[3] = biological target: Glucose transporter (Leishmania mexicana) (UniProt O61059); assay: ST_JUDE_LEISH: Cytotoxicity at 2uM final concentration against transgenic Leishmania Mexicana promastigotes LmGT2 that are glucose transport deficient and complemented with the L. Mexicana glucose transporter 2. Activity is measured by DNA content using SYBR green in vitro

Sequence of Solute carrier family 2, facilitated glucose transporter member 1 (Homo sapiens) (P11166 whole entry): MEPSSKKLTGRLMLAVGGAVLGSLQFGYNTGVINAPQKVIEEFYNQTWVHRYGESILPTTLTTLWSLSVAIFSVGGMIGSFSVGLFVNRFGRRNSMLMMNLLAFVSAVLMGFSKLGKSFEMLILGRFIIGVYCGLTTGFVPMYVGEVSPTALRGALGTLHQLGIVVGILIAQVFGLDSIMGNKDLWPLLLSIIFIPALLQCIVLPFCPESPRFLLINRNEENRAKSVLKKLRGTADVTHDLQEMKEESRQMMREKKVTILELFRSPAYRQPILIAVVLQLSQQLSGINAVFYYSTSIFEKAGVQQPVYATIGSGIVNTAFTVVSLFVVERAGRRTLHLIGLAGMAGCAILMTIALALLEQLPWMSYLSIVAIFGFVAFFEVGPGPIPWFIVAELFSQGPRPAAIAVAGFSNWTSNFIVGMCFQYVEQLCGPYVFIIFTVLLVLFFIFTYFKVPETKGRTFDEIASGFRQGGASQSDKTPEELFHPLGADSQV

SMILES | inhibition [1] | inhibition [2] | inhibition [3]
CCCc1cc(Cc2cnc(N)nc2N)c2cccnc2c1OC | 6.44% | 4.01% | 4.33%
CCCCn1c(-c2ccco2)nc2c(c(=O)c3ccccc3n2C)c1=O | 8.79% | 5.89% | 4.14%
COc1ccc(Oc2ccc(-c3c(C)[nH]c(C)c(Cl)c3=O)cc2)cc1 | 2.75% | 3.46% | 2.72%
COc1ccc(Oc2ccc(-c3c(O)cc(C)nc3C)cc2)cc1 | 2.96% | 3.75% | 1.27%
CC(=O)Nc1ccc(CN(Cc2cccc(OC(C)(C)C)c2)Cc2ccc3c(c2)OCCO3)cc1 | 4.55% | 2.67% | 6.39%
CC(C)(CNCc1ccc(F)c(F)c1)c1nc(-c2ccnc(N)n2)c(-c2ccc(Cl)c(O)c2)[nH]1 | 3.92% | 1.07% | 2.56%
CCOc1cc(C(=O)NCCCN2CCN(c3cccc(Cl)c3)CC2)ccc1-c1nc2cc(Cl)c(F)cc2[nH]1 | -0.54% | -0.11% | -0.18%
COc1cc(Cc2cnc(N)nc2N)cc(OCCCCC#N)c1OC | 2.09% | 1.74% | 5.77%
CC(C)Nc1nc(NCCc2c[nH]cn2)nc(NCc2ccc(Cl)c(Cl)c2)n1 | 3.82% | 0.13% | -0.25%
Cc1cc2nc(-c3ccc(C(=O)NCCCc4ccccc4)cc3)[nH]c2cc1C | 9.41% | 9.39% | 10.1%
Cc1cccc2nc(-c3cccc(-c4ccc(C(=O)NCc5nccn5C)cc4)c3)[nH]c12 | 1.94% | 3.7% | 1.69%
CN1CCN(c2ccnc3ccc(NC(=O)c4ccc(Cl)c(Cl)c4)cc23)CC1 | -1.88% | 0.68% | 0.97%
CCCCCN1CCCCC(NS(=O)(=O)c2ccc(C(=O)Nc3cccc(C(F)(F)F)c3)cc2)C1 (configuration not stated) | 6.68% | 5.05% | 3.25%
COc1ccc2ccccc2c1C=NNc1ccnc2cc(Cl)ccc12 | 1.99% | 0.95% | 1.17%
O=c1c(NCCCN(Cc2ccc(F)cc2)c2ccccn2)c(NCc2ccncc2)c1=O | 4.35% | 3.53% | 5.17%
OC(CNCCCCCCNCC(O)c1ccc(Cl)c(Cl)c1)c1ccc(Cl)c(Cl)c1 (configuration not stated) | 3.81% | 4.69% | 3.55%
COc1ccc(-c2ccc(NC(=O)c3cccc(C#N)c3)cc2)cc1CN1CCC(O)CC1 | -0.68% | -0.84% | 2.05%

SMILES | inhibition [1] | inhibition [2] | inhibition [3]
Clc1cc(Nc2ccnc3ccc(Br)cc23)ccc1Oc1ccc(Cl)c2ccccc12 | 3.45% | 3.8% | 2.81%
COc1ccc2nc3cc(Cl)ccc3c(NCCN(C)C)c2c1 | 7.53% | 5.07% | 6.53%
Cc1cccn2c(=O)c3cc(C(=O)NC(C)c4ccccc4)c(=N)n(CCc4ccccc4)c3nc12 (configuration not stated) | 12.2% | 16.8% | 11.9%
O=C(Nc1ccc(Oc2ccccc2)cc1)N[C@H]1CCN(Cc2ccc(OCCCN3CCCCC3)cc2)C1 | -2.21% | -1.17% | -3.91%
O=C(Nc1cccc(F)c1)N[C@H]1CCN(CCCCCNC(=O)C2CC2c2ccc(Cl)c(Cl)c2)C1 (some centres not stated) | 4.75% | 3.61% | 0.83%
NC1=NC2(CCCC2)C(c2ccc(Cl)c(Cl)c2)C(N)=N1 (configuration not stated) | 2.63% | 3.21% | 4.7%
Cc1cccc2nc(-c3ccc(-c4cccc(C(=O)N5CCCCC5C(C)O)c4)s3)[nH]c12 (configuration not stated) | 1.3% | 2.52% | 3.46%
COc1ccccc1CNc1ccnc(N2CC(Oc3ccc(F)cc3)C2)n1 | -2.09% | 0.57% | -2.53%
Cc1[nH]c(C)c(-c2ccc(Nc3ccc(C(F)(F)F)cn3)cc2)c(=O)c1Br | 2.7% | 5.96% | 3.17%
COc1ccc2nccc(N3CCC(NCCNCc4ccc5c(n4)NC(=O)CO5)C3)c2n1 (configuration not stated) | 1.29% | 1.28% | 1.15%
Cc1cc(S(=O)(=O)N2CCCCC(c3ccc(C(F)(F)F)cc3)=N2)c(Cl)cc1Cl | 3.58% | 4.02% | -1.4%
NC(=O)c1cccc(C(=O)Nc2cccc(-c3ccc(-c4nc5cc(C(F)(F)F)ccc5[nH]4)cc3)c2)c1 | 0.31% | 4.83% | 2.53%
Cc1cc(N/N=C/c2cccc([N+](=O)[O-])c2)c2ccccc2n1 | 1.39% | 1.27% | 4.98%
CC(C)CCNC(=O)C1Cc2c([nH]c3cc(Br)ccc23)C2(CCN(Cc3ccccc3)CC2)N1 (configuration not stated) | 15% | 11.3% | 14.8%
COc1c(CN2CCCC2)cccc1-c1cc2c(-c3ccc(C(=O)O)c(C(C)C)c3)ccnc2[nH]1 | 3% | 2.05% | 2.09%
CCC(C)c1ccc(Nc2nc(C)cc(N(CC)CCCN3CCCCC3)n2)cc1 (configuration not stated) | -1.09% | 0.87% | 1.67%
COc1ccc(NC(=O)NC2CCN(CCCCCNC(=O)/C=C/c3ccc(Cl)c(Cl)c3)C2)c(OC)c1 (configuration not stated) | -1.78% | -1.48% | 2.83%
